Bioassay records from PubChem.
TbREL1 primary: TbREL1 inhibition, primary screen; P86926; TbREL1 RNA ligation, FRET fluorescence; inhibition, % at 9.66 µM; hit rate 0.49% among 89,000; AID 1117264;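 active means inhibition above the mean inhibition across all screened compounds plus 3 SD, cut at about 11% in these data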;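 further: 0% = plate median of test wells and 100% = NSC42067 control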
Target sequence (P86926 whole entry, looked up): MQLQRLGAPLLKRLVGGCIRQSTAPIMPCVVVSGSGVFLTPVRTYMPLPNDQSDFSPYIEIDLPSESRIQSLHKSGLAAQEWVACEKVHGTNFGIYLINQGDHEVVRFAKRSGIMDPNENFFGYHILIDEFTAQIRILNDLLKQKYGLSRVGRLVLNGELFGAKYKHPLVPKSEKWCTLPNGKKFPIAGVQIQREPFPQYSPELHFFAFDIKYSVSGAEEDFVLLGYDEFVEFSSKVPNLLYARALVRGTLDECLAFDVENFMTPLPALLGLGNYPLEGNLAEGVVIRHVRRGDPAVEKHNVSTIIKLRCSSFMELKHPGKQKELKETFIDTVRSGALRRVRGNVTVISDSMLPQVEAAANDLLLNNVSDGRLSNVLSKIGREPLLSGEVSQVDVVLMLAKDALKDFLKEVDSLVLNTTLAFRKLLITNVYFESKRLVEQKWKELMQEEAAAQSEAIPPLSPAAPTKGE
TbREL1 conf: TbREL1 inhibition, confirmation; TbREL1 RNA ligation, FRET fluorescence; hit rate 37% among 390; shares compounds with TbREL1 primary; inhibition, % at 9.66 µM;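 active means mean inhibition across replicates above a set limit taken from the earlier primary screen, cut at about 11% in these data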;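 further: 0% = REL1 with substrate and DMSO and 100% = REL1 plus control inhibitor NSC42067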
Active calls of the source: *. Shown is part of a subset that was picked to be rich in hits.

SMILES	TbREL1 primary	others
COc1ccc(CNCCC(c2ccccc2)c2ccc(OC(C)C)cc2)cc1OC (configuration not stated)	10
C=CCc1ccc(OCCOCCOc2ccccc2[N+](=O)[O-])c(OC)c1	-1
Fc1ccc(NC(=S)Nc2ccc3nccnc3c2)cc1	13*	TbREL1 conf=4
Oc1ccc(/C=N/N(Cc2ccccc2)c2ccccc2)c(O)c1O	-4
Cc1ccsc1-c1nc(C(N)=O)c2[nH]c(=O)n(-c3ccc(Cl)cc3)c2n1	27*	TbREL1 conf=0
CN(C(=O)COC(=O)c1cccs1)c1c(N)n(Cc2ccccc2)c(=O)[nH]c1=O	-1
CCOC(=O)Cn1c(=NC(=O)CC)sc2c(C)cc(C)cc21	-1
Cc1ccccc1NC(=O)OCCN1CCCC12CCC(c1ccccc1)CC2 (configuration not stated)	-3
CCn1c(COc2ccc(Cl)cc2)nnc1SCC(=O)Nc1ccccc1-c1ccccc1	0
O=C1Cc2cc(S(=O)(=O)N3CCN(c4ccc(C(=O)O)cc4)CC3)ccc2N1	4
C#CCOCCOCCOCCNc1nc(N2CCN(C(=O)[C@H](CCCCN)n3cc(CN)nn3)CC2)nc(N2CCN(C(=O)[C@H](CCC(=O)O)n3cc([C@@H](N)CCCCN)nn3)CC2)n1	6
Cc1cc(C(N)=O)c2ccccc2n1	4
N#CCSc1nc2ccccc2o1	5
Cn1cccc1C(=O)NNC(=O)COc1ccc(C#N)cc1	0
Cc1onc(-c2ccccc2)c1C(=O)Nc1ccc(S(=O)(=O)N2CCCCC2)cc1	0
CCOC(=O)c1ccc(CC(=O)c2ccc(O)c(O)c2O)o1	35*	TbREL1 conf=84*
C=CCc1ccc(OCCCOc2ccc(C)cc2OC)c(OC)c1	1
Cc1cc(NS(=O)(=O)c2ccc(NC(=S)NC(=O)c3ccccc3)cc2)no1	-1
O=C(NCCc1nnc2ccc(NCc3ccc(Cl)cc3)nn12)c1ccccc1	0
Cc1ccc(N2C(=O)/C(=C\c3ccco3)SC2=S)cc1	2
CCCN(C(=O)c1cc(Cl)nc2ccccc12)C1CCS(=O)(=O)C1 (configuration not stated)	5
c1ccc2oc(-c3ccc4nc[nH]c4c3)nc2c1	2
COC(=O)C1=C(C)N(Cc2ccccc2)C(=O)N[C@H]1c1cccc(F)c1	-2
Cc1cc2cc(CN(Cc3ccc4c(c3)OCO4)C(=O)c3cnccn3)c3nnnn3c2cc1C	0
CC(C)Cn1c(N)c(C(=O)CSc2nccn2C)c(=O)n(C)c1=O	2
SMILES	TbREL1 primary	others
O=C(Nc1cccc(F)c1)N1CC=C(c2ccc(Cl)cc2)CC1	4
C[N+](C)(C)CC(=O)N1CCN(c2ccc3ccccc3n2)CC1	8
CCC[C@H]1[C@@H](OC(=O)NCc2ccc(Cl)c(Cl)c2)CC[C@@]23CCCN2C(=O)CCC[C@@H]13	13*	TbREL1 conf=0
Oc1ccc(C[C@@H]2CNCCN2CCc2cccc3ccccc23)cc1	3
Cn1c(Cn2c(=O)sc3ccccc32)nnc1SCC(=O)N1CCCCCC1	-2
COc1ccc(/C=N/NC(=O)c2ccoc2C)cc1COc1ccc(Cl)cc1	2
CCc1nnc(NC(=O)CSc2nnc(-c3ccco3)n2CCOC)s1	-4
C[C@H]1CCC[C@]2(O[C@@H](CCO)C[C@@H](O)[C@@H]2O)O1	5
CCCCC[C@@H](C)N1C[C@@H](COCc2ccccc2)Oc2cc(N3CC[C@@H](N(C)C)C3)ccc2S1(=O)=O	14*	TbREL1 conf=4
CCC[C@H]1[C@@H](OC(=O)NCc2ccc(Cl)cc2)CC[C@@]23CCCN2C(=O)CCC[C@@H]13	-3
COC(=O)C1=C(C)N(Cc2ccccc2C(F)(F)F)C(=NCc2ccc3c(c2)OCO3)NC1c1ccc(C(F)(F)F)cc1 (configuration not stated)	14*	TbREL1 conf=21*
O=C(CNc1ccc2ccccc2c1)N/N=C/c1ccccn1	-7
COc1ccc([C@H]2CC(=O)C=C(c3ccc(-c4ccccc4)c(F)c3)C2)cc1OC	0
O=C(c1ccc(-c2ccccc2Cl)o1)N1CCCCCCC1	13*	TbREL1 conf=4
c1ccc(-c2ccccc2OCCOCCN2CCCCC2)cc1	3
COC(=O)C1=C(C)N(Cc2ccc(Cl)cc2)C(=S)NC1c1ccc(Cl)cc1 (configuration not stated)	-4
CSc1ccc(S(=O)(=O)NCC(=O)OCC(=O)N(C)CC(=O)Nc2ccc(F)cc2)cc1[N+](=O)[O-]	-1
COC(=O)C1=C(C)N(C)C(=NCc2ccc(C(F)(F)F)cc2)NC1c1ccc(F)cc1 (configuration not stated)	7
C=CCc1ccc(OCCCNCc2ccccc2)c(OC)c1	12*	TbREL1 conf=10
CN(C)S(=O)(=O)c1cccc(NC(=O)c2c[nH]c3ccccc23)c1	3
CCn1c(=Nc2ccc(N3CCOCC3)cc2)ccc2ccccc21	-1
Cc1ccc(OCc2nnc(SCC(=O)Nc3ccc(S(=O)(=O)Nc4cc(C)nc(C)n4)cc3)n2Cc2ccco2)cc1	6
CCCOc1ccc(C2/C(=C(/O)c3ccccc3)C(=O)C(=O)N2CCCN(C)C)cc1OC (configuration not stated)	0
CC(C)C[C@@H](CNCC(=O)[C@H](C)NC(=O)c1[nH]cnc1C(=O)N[C@@H](C)CN)NC(=O)c1nc[nH]c1C(=O)N[C@@H](Cc1ccccc1)C(=O)O	11*	TbREL1 conf=6
CC(NCc1ccco1)C(=O)N1CCOCC1 (configuration not stated)	-2
SMILES	TbREL1 primary	others
CCNC(=O)C1(C)CCCN(Cc2cc3ccccc3o2)C1 (configuration not stated)	-2
COc1ccccc1NC(=S)N(CCCN1CCOCC1)Cc1ccccn1	5
COc1ccc(CCn2cnc3nc4ccc(Cl)cc4cc3c2=O)cc1OC	-2
O=S1(=O)CC(N2CCCCC2)CN1Cc1ccccc1 (configuration not stated)	4
C[C@@H](NCCCn1cnc2c(OCc3ccccc3)ncnc21)c1cccc2ccccc12	13*	TbREL1 conf=13*
CCCOC(=O)c1ccc(O)c(OC)c1	-4
CCOC(=O)[C@]12CCCC=C1N(CCCOC)C(=O)[C@@H]2CC(=O)N1CCN(C(=O)C2CC2)CC1	11
COC(=O)C1=C(C)N(Cc2ccc(F)cc2)C(=S)NC1c1cccc(OC)c1 (configuration not stated)	-6
O=C(CSc1nnc(-c2ccco2)c(-c2ccco2)n1)c1ccccc1	12*	TbREL1 conf=13*
O=C(NC1CCCCCCC1)c1ccc(F)c(S(=O)(=O)N2CCOCC2)c1	-2
c1ccc(SCc2cn3cccnc3n2)nc1	1
O=C(c1ccc(-c2ccccc2)cc1)N1CCC(C(=O)N2CCCC2)CC1	3
O=C(O)CN1C(=O)SC(Nc2ccc(Cl)cc2)C1=O (configuration not stated)	11*	TbREL1 conf=6
CCOC(=O)c1sc(N(Cc2ccccc2)C(=O)CSc2nnc(C3CC3)n2N)nc1C	-1
CCN(CC)S(=O)(=O)c1ccc(NC(=O)C(C)N(c2ccccc2)S(C)(=O)=O)cc1 (configuration not stated)	-3
CC(=O)c1cc(-c2ccc(Cl)c(Cl)c2)c(=O)n2c1CCC2	4
C#CCOCCOCCOCCNc1nc(N2CCOCC2)nc(N2CCN(C(=O)[C@H](CCCCN)n3cc(CCC(=O)O)nn3)CC2)n1	1
Nc1ccc(-c2nc3ccc(N)cc3[nH]2)cc1	18*	TbREL1 conf=36*
COc1ccccc1CNC(=O)C1CC(c2c(Cl)cccc2Cl)=NO1 (configuration not stated)	-2
OC(c1ccc2c(c1)OCO2)c1ncc(-c2ccccc2)[nH]1 (configuration not stated)	5
CC(NC(=O)c1cc2c(=O)n3ccccc3nc2n(CC2CCCO2)c1=N)c1ccccc1 (configuration not stated)	3
O=C(NCc1cc(C(F)(F)F)ccc1Cl)c1cccc2c1C(=O)c1ccc(N3CCCCC3)cc1S2(=O)=O	41*	TbREL1 conf=4
COC(=O)C1=C(C)N(Cc2ccccc2C(F)(F)F)C(=NCc2ccc(C(F)(F)F)cc2)NC1c1ccccc1 (configuration not stated)	16*	TbREL1 conf=18*
Cc1cc(C)n2c(SCCN3C(=O)c4ccccc4C3=O)nnc2n1	0
O=C(CNC(=O)c1ccc(Cl)cc1Cl)Nc1ccc(F)cc1	-1
CCCCn1c(C(C)O)nc2ccccc21 (configuration not stated)	0
CCC(C)NC(=O)CNS(=O)(=O)c1ccc(C)cc1 (configuration not stated)	0
